Consider 21 compounds from PubChem BioAssay (NCATS).

Test [1] can be described thus: NS1 protein of Zika virus - qHTS assay to identify small molecule inhibitors in human HEK 293 cells (AID 1347053). Further: nearly all actives have a fitted effect of over 55% in size. Further: potency means the concentration at half of the fitted maximal effect. As to conditions: HEK293 ZIKV MR766 infection, NS1 TR-FRET, 24 h; series mostly up to 46.1 µM. In outline: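 HEK 293 cells pretreated with compound for 1 h, then infected with ZIKV MR766 (MOI 0.5) for 24 h at 37 C. NS1 detected by TR-FRET with two anti-NS1 antibodies; normalized to uninfected (0%) and infected (100%) wells.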
A general note: qHTS replaces the single test concentration by a dilution series.

Test [2] is described as follows: qHTS of pediatric cancer cell lines to identify multiple opportunities for drug repurposing: Primary screen for TC32 cells (AID 1347089). Further: nearly all actives have a fitted effect of over 60% in size. Further: potency means the concentration at half of the fitted maximal effect. As to conditions: TC32 Ewing sarcoma viability, CellTiter-Glo luminescence, 48 h; series mostly up to 45.8 µM. Summed up:
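TC32 cells, 500-1,000/well in growth medium, compound-treated 48 h at 37 °C; viability from CellTiter-Glo luminescence. Primary screen: MIPE 11-point (0.78 nM–46 µM final), NPC 8-point (0.59 nM–46 µM final); confirmatory at 11-point dilutions.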

Test [3] in a line: qHTS of pediatric cancer cell lines to identify multiple opportunities for drug repurposing: Primary screen for SJ-GBM2 cells (AID 1347091). Further: potency means the concentration at half of the fitted maximal effect. The note with it: SJ-GBM2 viability, CellTiter-Glo luminescence, 48 h; series mostly up to 46 µM. Summed up:
(§1)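 Eight- or eleven-point concentration series, 48 h treatment at 37 degrees C in growth media; readout CellTiter-Glo luminescence. Potency and efficacy were taken from the concentration-response curves.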

Test [4] can be described thus: qHTS of pediatric cancer cell lines to identify multiple opportunities for drug repurposing: Primary screen for DAOY cells (AID 1347090). Further: nearly all actives have a fitted effect of over 55% in size. Further: potency means the concentration at half of the fitted maximal effect. The note with it: DAOY medulloblastoma viability, CellTiter-Glo luminescence, 48 h; series mostly up to 46 µM. Summed up:
as §1

The target in test [5] is T1, Tyrosine-protein phosphatase non-receptor type substrate 1 (Homo sapiens) + Leukocyte surface antigen CD47 (Homo sapiens) (UniProt P78324+Q08722). The test is described as follows: CD47-SIRPalpha protein protein interaction - LANCE assay qHTS validation (AID 1347057; active means well fitted curve in the direction sought with a large enough effect in the signal ratio, with a control signal flat, not every such curve was filed as active; the % refers to the signal ratio). As to conditions: Recombinant CD47-His / biotin-SIRPalpha, TR-FRET ratio; series mostly up to 38.3 µM. Summed up: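 First, His-tagged CD47 and Eu-labelled anti-His antibody met the compound for 30 min; next, site-specifically biotinylated SIRPalpha was added for 30 min; finally streptavidin-APC was added before reading the TR-FRET ratio.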
(In general: Time-resolved FRET reads energy transfer from a long-lived donor to a nearby acceptor.)

Test [6] deals with T1, Tyrosine-protein phosphatase non-receptor type substrate 1 (Homo sapiens) + Leukocyte surface antigen CD47 (Homo sapiens). The test is described as follows: CD47-SIRPalpha protein protein interaction - HTRF assay qHTS validation (AID 1347058; active means well fitted curve in the direction sought with a large enough effect in the signal ratio, not every such curve was filed as active; the % refers to the signal ratio;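 further: recombinant soluble extracellular CD47 with His tag and biotinylated SIRPalpha domains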). As to conditions: TR-FRET HTRF CD47-His / biotin-SIRPalpha binding, ratio 665/615; series mostly up to 38.3 µM. In outline:
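TR-FRET read (Ch1/Ch2 ratio) of soluble extracellular CD47 and Avi-biotinylated SIRPalpha domains in PBS pH 7.4 with 0.05% IGEPAL; 7-point compound titration. Sequential 30 min room-temperature steps; non-biotinylated SIRPalpha as control inhibitor.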

Records with an inconclusive call do not appear. Activity calls are given as the source filed them. Unless noted, the call rests on the fitted dose curve; in most records, active means well fitted curve in the direction sought with a large enough effect; inconclusive means small, poorly fitted or top-dose-only effect, or another doubt; inactive means no such curve, though single readings can be large; an effect the other way counts as inactive or inconclusive.

T1 sequence (P78324 whole entry, looked up): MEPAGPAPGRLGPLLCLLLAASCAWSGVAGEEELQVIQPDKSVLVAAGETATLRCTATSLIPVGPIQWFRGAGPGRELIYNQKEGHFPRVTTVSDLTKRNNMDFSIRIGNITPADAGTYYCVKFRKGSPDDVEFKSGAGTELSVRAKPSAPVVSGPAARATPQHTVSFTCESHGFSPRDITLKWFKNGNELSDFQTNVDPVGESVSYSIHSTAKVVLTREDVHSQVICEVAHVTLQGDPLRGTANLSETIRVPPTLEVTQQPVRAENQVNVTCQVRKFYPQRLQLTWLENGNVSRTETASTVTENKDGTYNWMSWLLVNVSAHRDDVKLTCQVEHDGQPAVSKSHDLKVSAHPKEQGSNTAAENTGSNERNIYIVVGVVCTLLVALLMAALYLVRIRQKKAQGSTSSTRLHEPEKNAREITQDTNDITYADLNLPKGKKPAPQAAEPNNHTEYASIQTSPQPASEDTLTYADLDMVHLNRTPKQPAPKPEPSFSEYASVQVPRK
T1 sequence (Q08722 whole entry, looked up): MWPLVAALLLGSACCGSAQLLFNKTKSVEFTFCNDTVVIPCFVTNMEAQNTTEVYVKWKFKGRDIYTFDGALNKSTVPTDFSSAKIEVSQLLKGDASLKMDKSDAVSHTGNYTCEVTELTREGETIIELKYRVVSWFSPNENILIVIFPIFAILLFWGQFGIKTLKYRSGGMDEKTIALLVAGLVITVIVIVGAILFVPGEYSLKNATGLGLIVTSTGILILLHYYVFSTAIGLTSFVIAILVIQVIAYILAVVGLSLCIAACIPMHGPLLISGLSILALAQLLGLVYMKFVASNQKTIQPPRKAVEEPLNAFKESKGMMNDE

Consider `Clc1ccc(Nc2nnc(Cc3ccncc3)c3ccccc23)cc1`, for which the Potency entry in test [1], in test [2] and in test [3] was “inactive” each time.

With `Cc1cc([C@@H](C)Nc2ccccc2C(=O)O)c2nc(N3CCOCC3)cc(=O)n2c1`, the Potency result in test [1] is “inactive”. Further, the Potency in test [2] was 12000 nM (active); in test [4], 0.679 µM (active); in test [3], 13.6 µM (active).

On to `CC(C)(C)OC(=O)CN(Cc1ccc(Cl)cc1)Cc1ccc([N+](=O)[O-])s1`, for which the Potency result in test [1], in test [2], in test [4] and in test [3] was “inactive” throughout.

`CN(C(=O)c1ccc(F)cc1C(F)(F)F)C1CCN(c2nnc(-c3ccnn3C)c3ccccc23)CC1`: the Potency entry in test [1], in test [2] and in test [3] was “inactive” each time.

As for `N#CC[C@H](C1CCCC1)n1cc(-c2ncnc3[nH]ccc23)cn1`, the Potency result in test [1], in test [2] and in test [3] was “inactive” throughout.

Consider `CCCS(=O)(=O)Nc1ccc(F)c(C(=O)c2c[nH]c3ncc(-c4ccc(Cl)cc4)cc23)c1F`, for which the Potency result in test [1] and in test [2] was “inactive” throughout. Besides, the Potency in test [4] and in test [3] was 18.7 µM (active) throughout.

As to `Fc1ccc(Cl)cc1-c1nc(Nc2ccncc2)c2nccnc2n1`, the Potency result in test [1], in test [2], in test [4] and in test [3] was “inactive” throughout.

Take `Cc1c(C)c2c(c(C)c1O)CCC(C)(COc1ccc(CC3SC(=O)NC3=O)cc1)O2` (centres undefined): the Potency result in test [1], in test [2], in test [4] and in test [3] was “inactive” throughout.

With `O=C(NOC[C@H](O)CO)c1ccc(F)c(F)c1Nc1ccc(I)cc1F`, the Potency result in test [1], in test [2] and in test [3] was “inactive” each time. The Potency in test [4] is 18.7 µM (active).

Regarding `NC(=O)c1ccc(I)c([N+](=O)[O-])c1`, the Potency result in test [1], in test [2], in test [4] and in test [3] was “inactive” throughout.

Turning to `CC(C)OC(=O)C1=CN(C(=O)c2ccc(F)c(F)c2)CC(C)(C)c2c1[nH]c1ccccc21`, the Potency entry in test [1], in test [2], in test [4] and in test [3] was “inactive” in each case.

On to `OCCC#Cc1nc(-c2ccc(F)cc2)c(-c2ccncc2)n1CCCc1ccccc1`, for which the Potency entry in test [1] and in test [2] was “inactive” in each case. Further, the Potency in test [3] was 23.5 µM (active).

For `COc1cc(Nc2ncc3c(n2)-c2ccc(Cl)cc2C(c2c(F)cccc2OC)=NC3)ccc1C(=O)O`, in test [1], the Potency result is “inactive”. The Potency in test [2] was 186 nM (active); in test [3], 0.0209 µM (active).

With `CCOc1ccn(-c2ccc(F)cc2)c(=O)c1C(=O)Nc1ccc(Oc2ccnc(N)c2Cl)c(F)c1`, the Potency result in test [1] and in test [2] was “inactive” throughout. Moreover, in test [3], the Potency is 0.059 µM (active).

With `O=C(Nc1ccc(F)c(C(F)(F)F)c1)Nc1nnc(-c2ccncc2)s1`, the Potency entry in test [1], in test [2] and in test [3] was “inactive” each time.

For the compound `CN[C@@H](C)C(=O)N[C@H]1CCCC[C@H]2CC[C@@H](C(=O)N[C@@H](c3ccccc3)c3cn(CCCCc4ccc(CCCCn5cc([C@@H](NC(=O)[C@@H]6CC[C@@H]7CCCC[C@H](NC(=O)[C@H](C)NC)C(=O)N76)c6ccccc6)nn5)cc4)nn3)N2C1=O`, the Potency result in test [1], in test [2] and in test [3] was “inactive” each time.

For the compound `O=C1CCCC2=C1C(c1[nH]ncc1Cl)N=C(Nc1nc3ccccc3o1)N2` (centres undefined), the Potency result in test [1], in test [2], in test [4] and in test [3] was “inactive” in each case.

For `Oc1cccc(-c2nc(N3CCOCC3)c3oc4ncccc4c3n2)c1`, the Potency in test [1] is 2.7 µM (active); in test [2], 758 nM (active); in test [4], 2.15 µM (active); in test [3] it was 0.0855 µM (active).

For `Cc1csc(NC(=O)c2sc3nc4c(c(C(F)(F)F)c3c2N)CCC4)n1`, the Potency result in test [1], in test [2] and in test [3] was “inactive” each time. Moreover, the Potency in test [4] was 23.5 µM (active).

`CCC(C)n1ncn(-c2ccc(N3CCN(c4ccc(OC[C@H]5CO[C@](Cn6cncn6)(c6ccc(Cl)cc6Cl)O5)cc4)CC3)cc2)c1=O` (some centres undefined): the Potency result in test [1], in test [2] and in test [4] was “inactive” each time. Further, the Potency in test [3] is 1.66 µM (active).

For `Cc1cc2c(C(C)C)c(O)c(O)c(C=O)c2c(O)c1-c1c(C)cc2c(C(C)C)c(O)c(O)c(C=O)c2c1O`, the result in test [5] and in test [6] was inactive.
